ELG1 genotoxic = inducers of genotoxicity in HEK293T ELG1-luciferase cells | HEK293T ELG1-luciferase reporter, luminescence, 16 h | Potency, µM (highest dose often 46 µM), for the others: at the highest dose activity change, positive = activation, usual class: activators | hit rate 1.3% among 330,000 | AID 504466; note: % of control where 0% means no effect; nearly all actives have a fitted effect of over 60% in size
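Luminescence read-out: rising ELG1-luciferase signal, reflecting elevated ELG1 protein under genetic stress, flags genotoxic compounds. Cells were treated for 16 hr at 37 °C before ONE-Glo detection.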
Rab9 promoter act = activators of Rab9 promoter | Huh7 Rab9 promoter-luciferase reporter, luminescence, 24 h | Potency, µM (highest dose often 9.22 µM), without a hit: top-dose activation, negative = inhibition, actives largely listed as activators | hit rate 2.8% among 320,000 | AID 485297; note: % of control where 0% means no effect; nearly all actives have a fitted effect of over 60% in size
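Measured in stably transfected Huh7 cells bearing a Rab9 promoter–luciferase construct: 24 h compound treatment at 37 °C, followed by luminescence detection.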
NPC1 promoter act = activators of NPC1 promoter; Huh7 NPC1 promoter luciferase reporter, 24 h; Potency, µM (series often up to 9.22 µM), for inactives: at the top dose activation, usual class: activators; hit rate 2.4% among 320,000; note: % of control where 0% means no effect; nearly all actives have a fitted effect of over 60% in size
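Stably transfected Huh7 (NPC1 promoter→luciferase), 1500 cells/well in Opti-MEM + 10% FBS, 2 h settle, then compound 24 h at 37 °C. Luminescence after 10 min with Amplite reagent.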
KinaseGlo FLuc = counter-screen: inhibitors of Kinase-Glo firefly luciferase; Kinase-Glo luciferase, ATP luminescence, 8 min; hit rate 0.28% among 200,000; Potency, µM (series often up to 38.3 µM), inactives show at the highest dose activity change, negative = inhibition, hits mostly inhibitors; note: % is set by controls: 0 for no effect and ±100 for the full control effect; nearly all actives have a fitted effect of over 60% in size
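Compound is pinned into ATP-containing buffer (10 uM ATP, imidazole pH 7.2, 7 mM MgCl2). Kinase-Glo luciferase reagent is then added. Light output is recorded following an 8-min room-temperature incubation.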
FLuc counter = counter-screen for miR-21 project: firefly luciferase inhibitors or activators. hit rate 6.9% among 360,000. purified FLuc, Km substrates, luminescence inhibition. AID 588342. Potency, µM (top dose mostly 57.5 µM), without a hit: top-dose activity change, negative = inhibition, most hits filed as inhibitors. P08659;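 note: plate controls were vehicle for no effect and reference inhibitor for full effect; nearly all actives have a fitted effect of over 55% in size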
Target sequence (P08659 whole entry, looked up): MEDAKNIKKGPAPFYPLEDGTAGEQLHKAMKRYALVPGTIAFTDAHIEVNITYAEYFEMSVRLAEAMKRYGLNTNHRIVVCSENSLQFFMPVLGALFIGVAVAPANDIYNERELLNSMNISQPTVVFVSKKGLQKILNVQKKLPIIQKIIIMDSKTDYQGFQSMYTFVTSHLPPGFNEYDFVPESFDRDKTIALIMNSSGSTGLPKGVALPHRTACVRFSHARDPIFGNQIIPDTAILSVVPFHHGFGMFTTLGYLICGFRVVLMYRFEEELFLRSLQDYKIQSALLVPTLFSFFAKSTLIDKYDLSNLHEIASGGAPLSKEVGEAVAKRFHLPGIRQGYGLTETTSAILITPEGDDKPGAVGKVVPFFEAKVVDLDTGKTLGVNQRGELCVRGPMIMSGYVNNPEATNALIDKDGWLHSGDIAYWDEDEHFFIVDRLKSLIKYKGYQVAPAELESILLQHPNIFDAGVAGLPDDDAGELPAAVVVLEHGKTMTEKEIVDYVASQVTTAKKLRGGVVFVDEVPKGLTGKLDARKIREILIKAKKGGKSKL
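Biochemical qHTS of compounds, final roughly 60 µM downward over six points, against 10 nM purified firefly luciferase using Km concentrations of substrates (10 uM D-luciferin, 10 uM ATP) in Tris acetate pH 7.5 buffer; luminescence output.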
SMN2 splice up = enhancers of SMN2 splice variant expression. HEK293 SMN2-luciferase splicing reporter, luminescence, 30-36 h. Potency, µM (highest dose often 46.1 µM), for inactives: at the top dose activity change, positive = activation, usual class: activators. hit rate 2.8% among 210,000; note: % of control where 0% means no effect; nearly all actives have a fitted effect of over 55% in size
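HEK293 cells carry an SMN2 minigene-luciferase reporter in which exon 7 inclusion puts luciferase in frame. Cells were seeded at 2000 cells/well, attached for 10-12 hours, then exposed to compounds for 30-36 hours at 37C before ONE-Glo luminescence.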
* marks the source's active call; other numbers are inactive results; ? = inconclusive; / = no result shown; [ ] = remark or other dose. This is a sample that favours compounds with a hit; in the whole collection about 7.5% have one here. Calls come from the whole dose curve; as a rule, active = well fitted curve in the direction sought with a large enough effect; inconclusive = small, poorly fitted or top-dose-only effect, or another doubt; inactive = no such curve, though single readings can be large; an effect the other way counts as inactive or inconclusive. Potency is the fitted concentration of half-maximal effect.

SMILES	ELG1 genotoxic	Rab9 promoter act	NPC1 promoter act	KinaseGlo FLuc	FLuc counter	SMN2 splice up
CCOC(=O)c1sc(=NC(=O)c2ccccc2)n(C)c1C	?	19%	-1%	-7%	2.1µM*	8.9µM*
CCC(=O)Nc1ccc(-c2csc(C)n2)cc1	?	?	?	11%	24µM*	?
CCOc1ccc2c(c1)C(=O)c1cc(OCC(=O)O)ccc1-2	-8%	2%	14%	/	3.4µM*	/
O=C(NCC(c1ccco1)N1CCCCC1)c1ccc(COc2ccccc2)cc1 (stereo not drawn)	-7%	-4%	0%	/	-2%	/
COc1cc(/C=C2/SC(=O)NC2=O)ccc1OCc1ccccc1	10%	11%	2%	/	?	/
Oc1ccc2ccccc2c1Cc1c(O)ccc2ccccc12	/	/	/	0%[7.66 µM]	/	-3%[9.22 µM]
COc1cc(C(=O)N2c3ccccc3CCC2C)cc(OC)c1OC (stereo not drawn)	-14%	-6%	-3%	/	-1%	/
COc1cc(Br)cc(CNc2ccc(F)c([N+](=O)[O-])c2)c1O	-3%	3%	-8%	1%	-7%	-4%
COc1cc(/C=C2/C(=O)NN(c3ccc(C)c(Cl)c3)C2=O)cc([N+](=O)[O-])c1O	1%	6%	-4%	/	19µM*	/
OCCNCc1ccc(OCc2ccc(Cl)cc2Cl)cc1	?	18%	12%	2%	15µM*	-9%
Cc1nc(N2C(=O)c3oc4ccccc4c(=O)c3C2c2ccccc2F)sc1C (stereo not drawn)	/	/	/	/	0%	3%
COc1ccc(OCCOCCOc2ccc(C)cc2[N+](=O)[O-])cc1	0%	-6%	0%	1%	?	2%
COc1ccccc1NC(=O)CCn1c(=O)c2cccn2c2ccccc21	-6%	1%	-1%	/	-2%	/
Cc1c(C(=O)Nc2ccc(F)c(Cl)c2)sc2nc3n(c(=O)c12)CCC3	/	/	/	/	4%	/
COc1cc(NC(=O)COc2ccc(-n3ccnc3)cc2)cc(OC)c1	-19%	-10%	-10%	0%	-7%	-28%
COc1ccc(NC(=O)C(C(C)C)N2Cc3ccccc3C2=O)cc1 (stereo not drawn)	/	/	/	/	1%	/
Cc1cccc(/C(N)=N/OC(=O)c2cccc3ccccc23)c1	15%	4µM*	3.5µM*	/	4.3µM*	/
O=C(Nc1cccc(NC(=O)c2cccs2)c1)c1ccc2c(c1)OCCO2	2%	30%	23%	-6%	7.6µM*	/
Cc1cccc(Nc2nnc(SC/C(O)=C(\C#N)c3nc4ccccc4[nH]3)s2)c1	1%	0%	-2%	-9%	17µM*	10%
Cc1c(NC(=O)CSc2ccc(Cl)cc2)cccc1-c1nc2cc(Cl)ccc2o1	14%	-3%	-2%	-2%	?	23%
O=C(O)Cn1c(COc2ccc(Cl)cc2)nc2ccccc21	0%	2%	-2%	/	11µM*	/
Nc1ccc2oc(C3CCCCC3)nc2c1	?	?	?	-3%	24µM*	11µM*
COc1ccc(-c2ccc(CCC(=O)O)n2CC(=O)Nc2cccc(Cl)c2C)cc1	/	/	/	/	?	-2%
CC1CC(C)(C)Nc2ccc(N=O)cc21 (stereo not drawn)	12%	18%	-8%	-4%	-11%	-102%
CC1CCCN(C(=O)COC(=O)c2n[nH]c3ccccc23)C1 (stereo not drawn)	23µM*	?	?	-3%	17µM*	26%
SMILES	ELG1 genotoxic	Rab9 promoter act	NPC1 promoter act	KinaseGlo FLuc	FLuc counter	SMN2 splice up
CC(=O)Nc1cccc(NC(=O)c2c(-c3ccccc3)c(-c3ccccc3)nn(C)c2=O)c1	/	/	/	/	-13%	-1%
C=CCNC(=O)c1onc(CSc2ccccc2C)c1C(=O)O	1%	-6%	-2%	-4%	-16%	1%
Cc1ccc(CNC(=O)C2CCCN(S(=O)(=O)c3ccc4c(c3)oc(=O)n4C)C2)cc1 (stereo not drawn)	/	/	/	/	2%	-1%
O=C(O)c1ccccc1C(=O)c1cccs1	-1%	-4%	1%	-4%	3%	-1%
Cc1cn2c(=O)c(S(=O)(=O)NCCc3ccccc3)c(C)nc2s1	/	/	/	/	0%	/
CCOC(=O)c1ccc(-c2ccc(/C=N/NC(=O)c3cncc(Br)c3)o2)cc1	?	0.71µM*	1.3µM*	/	2%	/
O=C(CSc1nnc(NC(=O)c2ccco2)s1)Nc1ccccc1Cl	2%	4%	2%	/	?	/
COc1cccc2sc3ccc(C#CC4(N)CCCCC4)cc3c(=O)c12	11%	21%	24%	/	19µM*	/
COc1ccc(/C=C(\C#N)C(=O)C(C)(C)n2cncn2)cc1	3%	-2%	0%	0%	?	-25%
O=C(Nc1ccc2nsnc2c1)NC1CCCCC1	?	1.4µM*	2.2µM*	19%	6.7µM*	?
COc1cc(NC(=O)CCC(=O)Nc2ccc3nc(N4CCOCC4)cc(C)c3c2)cc(OC)c1OC	6%	16%	24%	/	15µM*	/
O=C(Nc1ccccn1)C1CCCN1S(=O)(=O)c1ccc(Cl)cc1 (stereo not drawn)	-1%	-2%	-1%	/	0%	/

Screening data (PubChem)
